# Measurements: PubChem BioAssay (NCI)
# About 83,000 compounds went through this panel and 20% of them were active in at least one assay; those are over-represented in the sample as a whole.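 Growth was measured after 48 h exposure to one concentration of compound in 96-well plates. Values under 10 count as active.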 A number with no mark means an inactive call. Active and inactive are the calls of the source.
# Tests used:
# Experiment in all cases: NCI-60 one-dose screen, 48 h (100 = growth as untreated, 0 = no growth, -100 = all killed)
# Conditions in all cases: 10 µM unless noted
# T-47D breast = tested on: T-47D breast
# BT-549 breast = tested on: BT-549 breast
# MDA-MB-435 melanoma = tested on: MDA-MB-435 melanoma
# SW-620 colon = tested on: SW-620 colon
# MCF7 breast = tested on: MCF7 breast
# HCT-116 colon = tested on: HCT-116 colon
# HCC-2998 colon = tested on: HCC-2998 colon
# KM12 colon = tested on: KM12 colon
SMILES,growth (T-47D breast),growth (BT-549 breast),growth (MDA-MB-435 melanoma),growth (SW-620 colon),growth (MCF7 breast),growth (HCT-116 colon),growth (HCC-2998 colon),growth (KM12 colon)
O=C1Nc2ccc(C(=O)O)c(O)c2C1=O,106%,106%,106%,104%,104%,108%,117%,106%
O=C(CNC(=O)c1cccc2ccccc12)Nc1ccccc1Cc1ccccc1,37.7% [5 µM],40.3% [5 µM],-8.01% [5 µM] (active),25.5% [5 µM],23.5% [5 µM],14.6% [5 µM],87.1% [5 µM],36% [5 µM]
Nc1ccccc1-c1ccn[nH]1,93.5%,91.2%,93.2%,96.7%,100%,92.7%,97.2%,82.3%
COC(=O)C1CCN(S(=O)(=O)c2ccc(-c3ccccc3)cc2)CC1,102%,129%,111%,102%,99.7%,115%,103%,102%
O=C(Nc1nc(-c2ccc(Cl)cc2)cs1)c1cc(-c2ccc(Br)cc2)nc2ccc(Cl)cc12,53%,-15.9% (active),-21.6% (active),34.9%,16.4%,5.84% (active),109%,24.8%
COc1ccc(C2=NN(C(N)=S)C(c3ccc4c(c3)OCO4)C2)cc1 (stereo unspecified),36.7%,-2.03% (active),3.04% (active),1.46% (active),10.5%,1.71% (active),-24.7% (active),2.57% (active)
O=C(Nc1cccc(-n2cc(-c3ccncc3)c(-c3cc(O)cc(Cl)c3)n2)c1)Nc1ccc(Cl)c(Cl)c1,-5.53% (active),0.544% (active),-33.3% (active),-33.8% (active),2.74% (active),-57.3% (active),0.568% (active),2.26% (active)
CC(=O)N1N=C(c2ccc(Nc3ccnc4cc(Cl)ccc34)cc2)CC1c1ccc(Cl)cc1 (stereo unspecified),25.5%,54.7%,6.15% (active),63.1%,25.6%,55.6%,44.4%,36.5%
CCCc1n(Cc2ccc3ccccc3c2)cc[n+]1Cc1ccc2ccccc2c1,-3.21% (active),-32.2% (active),-50.8% (active),8.13% (active),-16.7% (active),1.39% (active),-22.9% (active),-63.7% (active)
COc1c(Br)cc(C(c2cc(Br)c(OC)c(Br)c2)c2ccccc2C(=O)O)cc1Br,93.6%,82.8%,104%,99.9%,96.5%,90.2%,97.8%,103%
COC(=O)c1cc2c(/C=C3/NC(=S)NC3=O)coc2n1C,80.3%,72.9%,94.7%,96.6%,81.3%,96.8%,103%,96.5%
O=C(c1ccccc1)c1ccc(Oc2ccc([N+](=O)[O-])cc2[N+](=O)[O-])cc1,66.1%,-1.35% (active),-43.7% (active),3.07% (active),15.6%,-12.8% (active),97.8%,-17.8% (active)
C/C(=C\CCc1ccoc1)CC/C=C(\C)CCCN1CCSCC1,60.9%,77.7%,91.1%,86.1%,43.2%,53.8%,74.6%,81%
COc1cccc(N2CCN(c3cccc(C)n3)CC2)c1,115%,105%,95.1%,110%,95.4%,91%,107%,110%
COc1ccc(Cl)cc1Nc1nc(C(F)(F)F)ccc1C(=O)N/N=C/c1c(Cl)cccc1Cl,42.2%,48.6%,62.7%,36.9%,185%,51.4%,63.5%,52.7%
COc1cccc2c1C(=O)c1c(O)c3c(c(O)c1C2=O)C[C@@](O)(C(C)=O)C[C@@H]3O[C@H]1C[C@H](N)[C@H](O)[C@H](C)O1,-12.2% (active),-58.8% (active),-98.7% (active),-12.8% (active),0% (active),0.333% (active),-70.4% (active),-14.9% (active)
NS(=O)(=O)c1cc2c(cc1Cl)NC=NS2(=O)=O,97.7%,95.9%,102%,111%,96.9%,98%,93.4%,106%
Nc1c(C(=O)Nc2cccc(Cl)c2)sc2nc3c(cc12)C(O)CCC3 (stereo unspecified),52.3%,56%,-37.5% (active),43.9%,17.8%,19.1%,24.9%,26.9%
COc1cc(/C=C/C(=O)C(C(=O)/C=C/c2ccc(OC(=O)CCNC34CC5CC(CC(C5)C3)C4)c(OC)c2)C(=O)CCNC23CC4CC(CC(C4)C2)C3)ccc1OC(=O)CCNC12CC3CC(CC(C3)C1)C2 (stereo unspecified),41.6%,-24.2% (active),-29.9% (active),-22.7% (active),14.4%,-48.8% (active),-48% (active),-5.8% (active)
c1ccc2nc(N/N=C3\CCCCC3C3CCCCC3)ccc2c1 (stereo unspecified),40.4%,61%,78.8%,44.2%,58.1%,6.79% (active),64.2%,38.4%
O=c1ncc(-c2ccc(C(F)(F)F)cc2)c(NC2CCCCCC2)[nH]1,32.5%,72.7%,45.3%,46.5%,40.4%,39.1%,98.1%,33.4%
CCN1CCN(c2nc(NNC(=O)Cc3ccccc3)nc(N3CCN(C(c4ccccc4)c4ccccc4)CC3)n2)CC1,29.9%,88.1%,-33.7% (active),16.5%,33.9%,28.3%,38.5%,59%
COc1ccc2c(c1)[n+](=O)c(/C=C/C(=O)c1cc(OC)c(OC)c(OC)c1)c(C)n2[O-],28.3%,73.3%,34.6%,21.7%,18.1%,17.9%,112%,80.9%
COCCCNS(=O)(=O)c1ncnc2nc[nH]c12,105%,123%,107%,101%,112%,93.5%,102%,95.7%
O=C(CNC(=O)c1cccc2ccccc12)Nc1ccccc1Oc1cccc(O)c1,42.3% [5 µM],18.7% [5 µM],-48% [5 µM] (active),20.3% [5 µM],20.5% [5 µM],8.18% [5 µM] (active),58.3% [5 µM],22.8% [5 µM]
c1cc[n+](Cc2ccnc3ccccc23)cc1,106%,112%,100%,50.2%,41.1%,21.1%,105%,103%
Cn1cnc([N+](=O)[O-])c1Sc1nc(N)nc2nc[nH]c12,47.2%,43.4%,25%,50.7%,15.1%,23%,19.6%,23.5%
